# BaF3 tox: counter-screen for JAK2V617F inhibitors: parental Ba/F3 viability inhibitors; CellTiter-Glo ATP luminescence; inhibition, % at 5.6 µM; actives 1.1% (n = 220,000);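 active = inhibition above a per-campaign cutoff, the mean inhibition of all tested compounds plus 3 SD, cut at about 27% in these data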
# Ba/F3 V617F tox: reduce viability of Ba/F3 cells dependent on JAK2V617F | Ba/F3 EpoR-JAK2V617F viability, ATP luminescence | inhibition, % at 5.6 µM | actives 1.1% (n = 220,000);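 active = inhibition above the campaign mean plus 3 SD over all tested compounds, cut at about 24% in these data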;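 also: cytokine-independent growth of Ba/F3 cells driven by EpoR plus mutant JAK2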
# KLF5 inhibitor: inhibitors of KLF5 expression; AID 1700; actives 0.23% (n = 290,000); DLD-1 KLF5 promoter-luciferase reporter, luminescence; inhibition, % at 5 µM;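 active = inhibition above a per-plate limit of that plate's mean compound inhibition plus 3 SD, cut at about 60% in these data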;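 also: higher means less KLF5 promoter-driven luciferase light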
# IEC-6 tox: counter-screen for KLF5 inhibitors: cytotoxicity in IEC-6 cells | IEC-6 cytotoxicity, luminescence viability | inhibition, % at 5 µM | actives 0.78% (n = 290,000); in the data active = inhibition above about 22%
# APP transl inh: APP translation inhibition | SH-SY5Y APP 5'UTR-luciferase reporter, luminescence | AID 1285 | actives 0.82% (n = 190,000) | inhibition, % at 2 µM;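 active = inhibition above a set limit, derived from the sample mean plus 3 SD, cut at about 45% in these data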
# Numbers stand for hits; - = inactive; . = not tested or not shown. In the library only some 1.8% were active in any assay of this set; here they are far more common.
SMILES,BaF3 tox,Ba/F3 V617F tox,KLF5 inhibitor,IEC-6 tox,APP transl inh
C/C(=N\NC(=O)c1nnn(-c2nonc2N)c1-c1ccc2c(c1)OCO2)c1ccccc1,.,.,-,-,.
COc1ccc(OC)c(NC(=O)Cc2coc3ccc4ccccc4c23)c1,-,-,-,-,68
Cc1n[nH]c(C)c1C(=O)CC1(O)C(=O)N(Cc2ccccc2)c2ccc(Br)cc21 (stereo unspecified),-,-,-,-,-
O=C(c1ccc(F)cc1)N(C(=O)c1ccc(F)cc1)c1ncccn1,-,-,-,-,71
C/C(=N\NC(=O)C(C)Oc1ccc([N+](=O)[O-])cc1)c1ccccn1 (stereo unspecified),-,-,-,-,63
FC(F)Oc1ccc(-n2cc(-c3ccc(Cl)cc3)[n+]3c2CCCCC3)cc1,62.3,53.7,-,-,.
Nc1[nH]n(-c2ccccc2)c(=O)c1N=Nc1ccc2c(c1)OCCO2,-,-,-,-,-
C=CC[n+]1ccc(/C=C2\C=Cc3cc(C)ccc3N2CC)c2ccccc21,84.6,99.8,-,38.9,-
Cc1ccc(C(c2nnnn2C2CCCC2)N2CCc3ccccc32)cc1 (stereo unspecified),40,-,-,-,-
CCOP(=O)(/C(C#N)=C(\C)O)c1ccccc1 (stereo unspecified),81,-,-,-,-
Cc1nnsc1-c1onc(C)c1C(=O)O/N=C/c1ccc(Cl)cc1,-,-,-,-,.
COc1cc(-n2c(C)nc3cc(C(=O)N4CCOCC4)ccc32)cc(OC)c1OC,91,-,-,-,-
COc1ccc(NC(=O)CCC(=O)c2cccs2)cc1S(=O)(=O)Nc1ccc(Cl)cc1,-,-,-,-,-
CCOC(=O)N1CCN(S(=O)(=O)N2CCCC(C(=O)NCCc3ccc(OC)c(OC)c3)C2)CC1 (stereo unspecified),.,.,-,-,.
CC(C)(C)C(=O)Cn1ncc(Cl)c(Cl)c1=O,-,-,-,-,50
CNc1nc(SC)n(C)c(=O)c1N=O,-,-,-,-,.
CCCCCc1nnc(NC(=O)Cn2cnc3ccccc3c2=O)s1,-,-,-,-,-
COc1cccc(-c2nnc(Nc3nc4c(F)cccc4s3)o2)c1,-,-,-,-,-
O=C(c1c[nH]c(C(=O)N2CCN(c3ccccc3F)CC2)c1)c1cccc(Cl)c1Cl,-,-,-,-,56.7
Cc1occc1C(=O)N1CCN(c2ncccn2)CC1,92.1,-,-,-,-
Cc1ccc(NC(=O)CN(C)C(=O)Cc2ccc(Cl)c(Cl)c2)cc1,.,.,-,-,.
Cc1ccccc1C(=O)NCCCNC(=O)c1ccco1,.,.,-,-,.
COc1ccc(C(=S)N2CCN(c3cccc(Cl)c3)CC2)c(OC)c1,41,71,-,54,84
COc1ccccc1NC(=O)Nc1ccccc1N1CCOCC1,-,-,-,-,.
CCNc1nc(NCC)n2c(SCC(=O)c3ccccc3F)nnc2n1,-,-,-,-,-
SMILES,BaF3 tox,Ba/F3 V617F tox,KLF5 inhibitor,IEC-6 tox,APP transl inh
Oc1ccc(Br)cc1C1Nc2ccccc2S1 (stereo unspecified),.,.,-,-,.
C[n+]1ccccc1N1CCN(c2ccccc2Cl)CC1,62,56,-,-,-
CCN(CC(=O)Nc1ccc(C(C)=O)cc1)CC(=O)Nc1cccc(OC)c1,-,-,-,-,-
CC(C)Cn1c(=S)[nH]c2cc(Cl)ccc21,-,-,-,-,-
Cc1cc(C)c2cc(C=O)c(Cl)nc2c1,-,-,-,-,93
CCOc1ccc(N=c2cc(-c3ccc(OC)cc3)oc3ccccc23)cc1,71,-,-,-,-
COc1ccc(NC(=O)Cc2ccc(Cl)c(Cl)c2)cn1,-,-,-,-,-
CCN1C/C(=C/c2cccc([N+](=O)[O-])c2)C(=O)/C(=C/c2cccc([N+](=O)[O-])c2)C1,-,-,-,-,94
COc1cccc2c1C(=O)c1c(O)c3c(c(O)c1C2=O)C[C@@](O)(C(C)=O)C[C@@H]3O[C@H]1C[C@H](N)[C@H](O)[C@H](C)O1,101.0,101.8,-,90.6,95.6
O=C(Nc1cccs1)Nc1ccccc1Cl,-,-,-,-,-
Cn1cc([N+](=O)[O-])c(C(=O)Nc2ccc(-c3nc4ccccc4[nH]3)cc2)n1,-,-,-,25,-
CCOC(=O)c1c(NC(=O)C[n+]2ccc(N(C)C)cc2)sc(C)c1C,35,29,-,-,-
COc1ccccc1CNC(=O)C1CCC(CNS(=O)(=O)c2ccccc2)CC1 (stereo unspecified),.,.,-,-,.
COc1ccccc1/C=C/C(=O)c1cc(Br)ccc1OC(=O)c1ccco1,-,-,-,-,-
CC(C)(C)c1cc(C(c2cccnc2)N2CCN(CCO)CC2)cc(C(C)(C)C)c1O (stereo unspecified),-,-,-,-,59
Cn1nnc2cc(NC(=O)Nc3cccc(C(F)(F)F)c3)ccc21,.,.,-,-,.
CN1/C(=C\C(=O)COC(=O)CNC(=O)c2ccc3ccccc3c2)C(C)(C)c2ccccc21,34,-,-,-,-
COc1ccccc1C(=O)NC(=S)/C=C1/N(C)c2ccccc2C1(C)C,37,37,-,-,-
CN1/C(=C\C(=O)COC(=O)c2ccc(O)c(O)c2)C(C)(C)c2ccccc21,51,52,-,-,-
COc1cc(C(=O)Nc2ccc(S(=O)(=O)Nc3nccc(C)n3)cc2)c([N+](=O)[O-])cc1OC,-,-,-,-,.
CCOC(=O)c1ccc(NC(=O)NCc2ccccc2OC)cc1,-,-,-,-,-
O=c1oc2cc(O[C@@H]3OC[C@@H](O)[C@H](O)[C@H]3O)ccc2c2ccccc12,.,.,-,-,.
Cc1cccc(C)c1NC(=S)N(Cc1ccccc1)Cc1cccs1,-,-,-,-,-
O=C(/C=C/c1ccc(Cl)cc1)NC(=S)Nc1ccc(NC(=O)c2ccco2)cc1,-,-,-,-,81.3
Cc1cccn2c(=O)c3cc(C#N)c(=N)n(CCN4CCOCC4)c3nc12,-,-,-,-,47
SMILES,BaF3 tox,Ba/F3 V617F tox,KLF5 inhibitor,IEC-6 tox,APP transl inh
COc1ccc(C(=O)C[n+]2cc(-c3ccc(OC)cc3)n3c2CCCC3)cc1,64,65,-,-,-
FC(F)(F)c1ccc2c(c1)n(Cc1ccccc1)c1[n+]2CCCCC1,35,-,-,-,-
Cc1ccc(NC(=O)CN(C)C(=O)Cn2ncc(Cl)c(Cl)c2=O)cc1,-,-,-,-,96
OC1(c2cccc(C(F)(F)F)c2)CCN(c2ncnc3c2[nH]c2ccc(F)cc23)CC1,35,-,-,-,-
CC(=O)N1CCc2cc(S(=O)(=O)NCCCN3CCN(Cc4ccccc4)CC3)ccc21,-,-,-,-,63
Cc1nn(CCC(=O)N2CCN(S(=O)(=O)c3ccccc3)CC2)c(C)c1C,.,.,-,-,.
CCC1=Nc2cc(C(=O)NCCCOC(C)C)ccc2Sc2ccccc21,-,-,-,-,-
C=CCNC(=O)c1ccc(OC2CCN(S(=O)(=O)N(C)C)CC2)cc1,-,-,-,-,-
COc1ccc(-n2cc(-c3ccccc3)[n+]3c2CCCCC3)cc1,58.7,72.3,-,-,-
NC(=O)c1ccc[n+](Cc2ccccc2)c1,-,-,-,-,-
O=C(NCc1ccccc1)c1cccc(COc2ccc3c(c2)CCC3)c1,-,-,-,-,-
Cc1cc2ncn(CCOc3ccccc3)c2cc1C,-,-,-,-,-

# Bioassay records from PubChem.
